Compounds with a hit are over-represented: about 0.42% of the library has one in this group of screens.
BCR signal inh – blocks chronic active B-cell receptor signaling; ABC-DLBCL IkBa-CBG/CBR reporter, luminescence ratio, 4 h; Potency, µM (doses to about 46.1 µM), for inactives: at the highest dose activity change, negative = inhibition, most hits filed as inhibitors; AID 493014; 0.05% of 340,000 active; active means well fitted inhibition curve with a large enough effect in the signal ratio, with a control signal flat, not every such curve was filed as active; inconclusive means small, poorly fitted or top-dose-only effect, or effect the other way, or a change in a side signal; the % refers to the signal ratio;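 further: plate controls were basal doxycycline-induced cells for no effect and cells given 10 µM MG132 for full effect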
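TMD8 ABC-DLBCL cells carrying doxycycline-inducible green luciferase fused to IkappaBalpha plus unfused red luciferase were exposed to compounds (up to 46 uM) for 4 hrs at 37C. Activity came from the overlap-corrected green/red luminescence ratio.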
B2AR arrestin – agonists driving beta-arrestin recruitment to human beta2-adrenergic receptor; beta-arrestin recruitment to beta2AR, cell-based reporter; Potency, µM (titrated, usually from 46.1 µM), for inactives: at the highest dose activation, actives largely listed as activators; 0.02% of 330,000 active; AID 492947;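 further: 0% = DMSO controls and full agonism = EC100 isoproterenol or metaproterenol; nearly all actives have a fitted effect of over 65% in size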
PGK inhibitor – inhibitors of T. brucei phosphoglycerate kinase; PGK/GAPDH coupled, Kinase-Glo luminescence, 60 min; Potency, µM (highest dose often 57.5 µM), for the others: at the top dose activity change, negative = inhibition, usual class: inhibitors; P07378; 0.043% of 380,000 active; further: on the % scale 0 is the no-effect control and ±100 the full control effect; nearly all actives have a fitted effect of over 60% in size
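Recombinant glycosomal PGK reaction used 1,3-bisphosphoglycerate generated in-well by GAPDH (100nM final) in 100mM TEA pH 7.6, 5mM MgCl2, 0.01% Tween-20. After 60 minutes at room temperature, ATP was read by Kinase-Glo Plus luminescence end-point.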
GLS inh – glutaminase GLS (human) inhibition; GLS enzymatic activity, qHTS titration; Potency, µM (titrated, usually from 45.5 µM), for the others: at the top dose activity change, negative = inhibition, hits mostly inhibitors; 0.21% of 410,000 active; AID 624170; further: on the % scale 0 is the no-effect control and ±100 the full control effect
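Compounds were pin-transferred onto hKGA, after which L-glutamine (1 mM solution) and a detection mix of glutamate oxidase, HRP and Amplex Red were added. Initial and 30 min RT fluorescence reads were collected.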
Pin1 inhibitor – blocks the human prolyl isomerase Pin1. Q13526. 0.009% of 390,000 active. Pin1 FP peptide displacement, HiFluor488, 10 min. Potency, µM (series often up to 115 µM), inactives show at the highest dose activity, negative = inhibition, actives largely listed as inhibitors; active means well fitted inhibition curve with a large enough effect in the polarisation, with a control signal flat, not every such curve was filed as active; inconclusive means small, poorly fitted or top-dose-only effect, or effect the other way, or a change in a side signal; inactive means no such curve, though single readings can be large or run the other way; the % refers to the polarisation; further: on the % scale 0 is the no-effect control and ±100 the full control effect
Target sequence (Q13526 whole entry, looked up): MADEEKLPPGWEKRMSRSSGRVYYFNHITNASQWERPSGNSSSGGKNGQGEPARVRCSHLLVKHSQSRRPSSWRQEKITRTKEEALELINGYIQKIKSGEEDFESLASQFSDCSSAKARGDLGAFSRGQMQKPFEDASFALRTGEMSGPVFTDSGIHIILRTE
Tb PFK inh-1 – inhibitors of T. brucei phosphofructokinase; O15648; T. brucei PFK, ADP-Glo luminescence; Potency, µM (highest dose often 57.5 µM), without a hit: at the top dose activity, negative = inhibition, hits mostly inhibitors; 0.17% of 330,000 active; AID 485367;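 further: 0% = uninhibited 1x PFK enzyme wells and -100% = no-enzyme wells; nearly all actives have a fitted effect of over 60% in size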
Target sequence (O15648 whole entry, looked up): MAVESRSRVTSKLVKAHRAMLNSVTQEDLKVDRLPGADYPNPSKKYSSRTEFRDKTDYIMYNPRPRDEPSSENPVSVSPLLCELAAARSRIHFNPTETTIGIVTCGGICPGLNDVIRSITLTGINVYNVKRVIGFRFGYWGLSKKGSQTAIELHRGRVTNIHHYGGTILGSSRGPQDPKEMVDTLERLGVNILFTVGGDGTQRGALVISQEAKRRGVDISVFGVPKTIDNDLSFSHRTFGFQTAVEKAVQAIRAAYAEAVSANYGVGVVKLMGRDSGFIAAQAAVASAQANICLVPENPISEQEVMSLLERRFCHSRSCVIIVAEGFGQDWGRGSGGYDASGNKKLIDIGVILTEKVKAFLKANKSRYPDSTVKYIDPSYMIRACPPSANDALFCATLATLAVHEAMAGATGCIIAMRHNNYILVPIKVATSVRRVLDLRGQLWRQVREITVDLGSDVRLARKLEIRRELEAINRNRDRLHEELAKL
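In TEA buffer at pH 8.0 with 5 mM MgCl2, enzyme (1.25 nM) converted F6P (0.5 mM) and ATP (0.1 mM) for 45 min at room temperature. ADP product was read by luciferase luminescence.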
Tb PFK KinaseGlo – Tb phosphofructokinase inhibition, orthogonal luminescence. Potency, µM (titrated, usually from 57.5 µM), without a hit: at the highest dose inhibition. AID 504636. shares compounds with Tb PFK inh-1. Tb PFK enzyme, ATP depletion, Kinase-Glo Plus luminescence. 47% of 1,100 active; calls by dose curve; further: nearly all actives have a fitted effect of over 60% in size
Tb PFK inh-2 – T. brucei PFK enzyme inhibition, hit validation; shares compounds with Tb PFK inh-1; purified T. brucei PFK, ADP-Glo luminescence, 45 min; Potency, µM (series often up to 57.5 µM), inactives show at the highest dose activity change, negative = inhibition, hits mostly inhibitors; 41% of 1,100 active; AID 504637;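 further: plate controls were full PFK enzyme control for no effect and no enzyme control for full effect; nearly all actives have a fitted effect of over 60% in size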
Numbers without * were called inactive; i = inactive; ? = inconclusive; / = no result given; [ ] = dose if it differs, or a comment. Unless noted, the call rests on the fitted dose curve; in most records, active means well fitted curve in the direction sought with a large enough effect; inconclusive means small, poorly fitted or top-dose-only effect, or another doubt; inactive means no such curve, though single readings can be large; an effect the other way counts as inactive or inconclusive. Potency means the concentration at half of the fitted maximal effect.

SMILES | BCR signal inh | B2AR arrestin | PGK inhibitor | GLS inh | Pin1 inhibitor | Tb PFK inh-1 | Tb PFK KinaseGlo | Tb PFK inh-2
O=C(Nc1cnn(Cc2ccc(Cl)c(Cl)c2)c1)c1nc2ncccn2n1 | ? | -1% | i | -5% | -13% | 5.4µM* | 2.7µM* | 5.4µM*
CCOc1cc(/C=N/NC(=O)c2cccs2)ccc1OC(=O)N1CCOCC1 | ? | -1% | -4% | 3% | -4% | 1% | / | /
CCOC(=O)c1c(-c2ccc(C)o2)csc1NC(=O)COC(=O)c1ccc(NC(N)=O)cc1 | ? | 4% | -2% | 11% | 41% | 2.1µM* | ? | -20%
CCOc1ccc(C(c2c(C)[nH][nH]c2=O)c2c(C)[nH][nH]c2=O)cc1OC | ? | 0% | 1% | -2% | 3% | ? | ? | -29%
Cc1c(Nc2cc(Cl)c3nonc3c2[N+](=O)[O-])c(=O)n(-c2ccccc2)n1C | ? | 0% | 1% | 0% | 3% | ? | ? | ?
CCOC(=O)CN(C(=O)CSc1nnc(CNc2ccc(F)cc2)o1)c1ccccc1 | 6% | -1% | i | 19% | -6% | 24µM* | 13µM* | 27µM*
NNc1ccccc1 | / | / | / | -20% | / | / | / | /
O=C(Nc1cc(S(=O)(=O)N2CCOCC2)ccc1N1CCCC1)c1ccc(Cl)cc1 | 0% | 0% | 2% | 17% | 3% | ? | 24µM* | ?
O=C(O)c1cc(-c2ccco2)nn1-c1ccc(Cl)cc1 | 0% | 0% | ? | 141% | / | ? | ? | ?
CC(C)(O)C1C2OC(=O)C1[C@]1(O)C[C@H]3O[C@]34C(=O)O[C@H]2[C@]14C (some centres not stated) (tested in a mixture with another compound) | / | / | / | 5% | / | / | / | /
CCS(=O)(=O)c1nnnn1-c1ccccc1S(C)(=O)=O | ? | 0% | -2% | -2% | -9% | 3% | / | /
CCOC(=O)[C@]12Cc3cc(C)ccc3[C@H]1N(Cc1ccccc1)C(=O)c1cc(OC)ccc12 | / | / | / | 17% | / | / | / | /
CC(OC(=O)COc1ccc(Nc2ccccc2)cc1)C(=O)N(C)c1ccccc1 (configuration not stated) | 14% | -1% | -1% | ? | -1% | -2% | / | /
S=C(SSC(=S)N1CCCCC1)N1CCCCC1 | / | / | / | 13% | / | / | / | /
CCN(CC)Cc1nccn1-c1ccc([N+](=O)[O-])cc1C(=O)c1ccccc1Cl | / | / | / | -5% | / | / | / | /
CCOP(=O)(OCC)c1ccc2c(c1)C(=O)c1ccccc1CC2 | ? | 0% | 2% | 4% | -7% | 0% | / | /
COc1ccc(OC)c(S(=O)(=O)N(C(C)=O)c2ccc3oc(=O)sc3c2)c1 | ? | 0% | 0% | -9% | -3% | ? | -21% | ?
CCCOc1ccc(/C(O)=C2/C(=O)C(=O)N(CCCn3ccnc3)C2c2ccc(C)o2)cc1 (configuration not stated) | 2% | -1% | 6% | 1% | 6% | ? | ? | 30µM*
O=C(Nc1ccc(Cl)c(Cl)c1)c1ccco1 | ? | 0% | 2% | -1% | -3% | -4% | / | /
S=P(c1ccccc1)(c1ccccc1)c1c[nH]c2ccccc12 | / | / | / | / | 0% | / | / | /
O=C(Cc1ccc(Cl)cc1)Nc1ccc(N2CCN(C(=O)c3ccco3)CC2)c(Cl)c1 | ? | 5% | -5% | 6% | 14% | -19% | / | /
COC(=O)c1cc(NC(=O)Nc2cccc(Cl)c2)ccc1Cl | ? | 0% | / | 3% | 4% | -9% | / | /
CCOC(=O)C/C(C)=N/NC(=O)CNc1cccc(Cl)c1C | -9% | 0% | 10% | 0% | -6% | 24µM* | 16% | -4%
CCCC1=Nc2cc(C(=O)NC3CCCCC3)ccc2Sc2ccc(C)cc21 | ? | / | 9% | -1% | 5% | / | / | /
O=[As]O[As]=O (configuration not stated) | / | / | / | -5% | / | / | / | /
SMILES | BCR signal inh | B2AR arrestin | PGK inhibitor | GLS inh | Pin1 inhibitor | Tb PFK inh-1 | Tb PFK KinaseGlo | Tb PFK inh-2
CCc1nn2c(N)c(/C=C3\C=Nc4ccccc43)c(=O)nc2s1 | ? | -1% | -11% | 22% | 142% | ? | -26% | ?
CC(=NCCCn1ccnc1)c1c(O)n(-c2ccccc2)c(=O)[nH]c1=O | -1% | -1% | i | -9% | 0% | 0% | / | /
CC(C)(C)OC(=O)N(CCc1ccccc1)Cc1ccc(OCc2cccc(NC(=O)c3ccccc3)c2)cc1 | / | / | 1% | 1% | ? | / | / | /
O=C(O)CC(C(=O)O)N1C(=O)/C(=C/C=C/c2ccco2)SC1=S (configuration not stated) | -1% | -1% | 4.5µM* | 2.8µM* | ? | 8.5µM* | 2.1µM* | 6µM*
Cc1nnc(Sc2cc(NCCO)c([N+](=O)[O-])c3nonc23)s1 | ? | 0% | 2% | -3% | ? | 5.4µM* | 1.3µM* | 1.5µM*
CO[C@H]1[C@@H](O)CC(OC2[C@@H](O)CC(OC3[C@@H](O)C[C@H](OC4CC[C@@]5(C)C(CCC6C5CC(O)[C@]5(C)[C@H](C7=CC(=O)OC7)CCC65O)C4)O[C@@H]3C)O[C@@H]2C)O[C@@H]1C (some centres not stated) | / | / | / | 3% | / | / | / | /
CCN(CC)c1ccc(C=C2C(=O)NC(=S)NC2=O)cc1 | -9% | 0% | / | ? | 0% | ? | / | /
O=[N+]([O-])c1cccc(CN2CCN(Cc3ccc(Cl)cc3)CC2)c1 | -3% | 0% | -6% | 1% | -3% | -2% | / | /
CNc1ccc(C(=O)CC(O)CCC(C)C2OC(=O)CC(O)CC(=O)CC(O)CC(O)CC(O)CC(O)CC3(O)CC(O)C(C(=O)OC)C(CC(O[C@@H]4OC(C)C(O)C(N)C4O)/C=C/C=C/C=C/C=C/C=C/C=C/C=C/C2C)O3)cc1 (some centres not stated) | / | / | / | 4% | / | / | / | /
O=C(N/N=C/c1sc2ccccc2c1O)c1cccc2ccccc12 | ? | 0% | i | ? | ? | ? | -25% | ?
Cc1nn(Cc2ccccc2)c(C)c1C(=O)OCC(=O)NCc1ccco1 | -26% | 1% | 2% | 10% | 3% | 2% | / | /
NC(=O)c1cc(S(=O)(=O)N2CCN(c3ccc([N+](=O)[O-])cc3)CC2)cs1 | 0% | -1% | -10% | -2% | -3% | 21µM* | 12µM* | 27µM*
O=C1CCN(Cc2ccc(Cl)cc2)N1 | 6% | 0% | -8% | 36% | -3% | -2% | / | /
